Assay results reported in PubChem BioAssay AID493011 (Sanford-Burnham Center for Chemical Genomics, 2011).
Screen size: about 330,000 compounds; about 1,400 (0.42%) were called active. The list comes from a sample in which actives are over-represented; it also holds similar structures and randomly drawn compounds. Values without a mark were called inactive.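 Rule for the calls: active = at least 40% inhibition at 20 µM here, with at most 30% in a related deaminase screen; inactive = the rest.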

Target: DNA dC->dU-editing enzyme APOBEC-3A (Homo sapiens) (UniProt P31941)
Sequence (P31941 whole entry, looked up): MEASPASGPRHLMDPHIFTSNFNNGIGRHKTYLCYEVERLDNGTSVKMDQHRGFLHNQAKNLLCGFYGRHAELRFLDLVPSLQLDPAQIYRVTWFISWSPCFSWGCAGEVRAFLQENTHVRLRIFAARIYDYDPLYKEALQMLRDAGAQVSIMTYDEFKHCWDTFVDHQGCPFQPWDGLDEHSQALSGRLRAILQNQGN
Experiment: blockers of A3A cytidine deamination on DNA – biochemical, FAM/TAMRA oligo cleavage fluorescence, selectivity assay for APOBEC3G inhibitor project, primary screen (AID 493011);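 note: plate controls were A3A with DMSO for no effect and wells lacking A3A enzyme for full effect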
Details: recombinant A3A, FAM/TAMRA ssDNA deamination fluorescence; at 20 µM; hits give high values

Row | SMILES | inhibition
1 | CC(=O)NNc1cc(=O)c2c(=O)n(C)c(=O)n(C)c2[nH]1 | 2.94%
2 | CCN1C(=S)N[C@@H](CCc2ccccc2)[C@H](C(=O)OC)[C@H]1C | -3.49%
3 | O=C(COC(=O)/C=C/c1ccc(Br)o1)Nc1cccc(S(=O)(=O)N2CCOCC2)c1 | 16.5%
4 | COc1ccc(C)cc1NC(=O)CCCN1C(=O)NC(C)(C)C1=O | 47.3% (active)
5 | CCN(CC)CCOC(=O)c1ccc(NC(=O)CNC(=O)c2ccccc2)cc1 | 49.1% (active)
6 | O=C(CN1C(=O)NC2(CCOc3ccccc32)C1=O)Nc1cccc([N+](=O)[O-])c1 (stereo not given) | 6.58%
7 | C[N+](C)(C)CCOP(=O)([O-])OC[C@H](O)CO | -3.05%
8 | COc1ccc(Cc2cc(-c3ccc(F)cc3)n[nH]c2=O)cc1 | -4.85%
9 | CC(=O)c1ccc(NC(=S)N(Cc2ccccc2)C(C)C2CC2)cc1 (stereo not given) | 0.493%
10 | CC1CCN(S(=O)(=O)c2ccc(S(=O)(=O)NCc3ccco3)cc2)CC1 | -4.88%
11 | Cc1ccc(NC(=O)CSCC(=O)Nc2sccc2C#N)cc1 | -0.813%
12 | O=C(COC(=O)c1cnc(Cl)c(Cl)c1)NCc1ccco1 | 50.6% (active)
13 | Cc1c(NC(=O)C(C)Oc2cccc(Cl)c2)c(=O)n(-c2ccccc2)n1C (stereo not given) | 2.72%
14 | O=C(CN1CCOC1=O)N1CCCC(Nc2ccc(F)c(F)c2)C1 (stereo not given) | -3.28%
15 | O=C(N/N=C\c1cccnc1)c1cc(-c2ccccc2)nc2c(Cl)cccc12 | 43.3% (active)
16 | CN(C)C(=O)Cn1c(=O)n(S(=O)(=O)c2ccccc2)c2ccccc21 | 0.322%
17 | COc1ccc(CNc2nnnn2C)cc1 | 63.5% (active)
18 | COc1cc(C(=O)OCC(=O)NC(C)CCc2ccccc2)cc(OC)c1OC (stereo not given) | -4.8%
19 | N#Cc1ccccc1CN1C(=O)S/C(=C/c2cccn2-c2cccc(C(=O)O)c2)C1=O | 74.4% (active)
20 | Cc1ccccc1C1=N/C(=C/c2cccnc2)C(=O)O1 | -1.12%
21 | CC1CCCCC1NC(=O)CSc1nnc(N)s1 (stereo not given) | -0.077%
22 | CCN(CC)S(=O)(=O)c1ccc(N2CCOCC2)c(NC(=O)C(C)Oc2ccc(F)cc2)c1 (stereo not given) | -2.06%
23 | COc1ccc(-c2cc(C(=O)N/N=C/c3cccnc3)c3ccccc3n2)c(OC)c1 | 1.62%

Row | SMILES | inhibition
24 | COc1ccc(NC(=O)CSc2nc(C)cs2)cc1 | 3.79%
25 | Cc1ccc(S(=O)(=O)N2CCCCC2)cc1C(=O)N(C)CC(=O)Nc1cccc(F)c1 | 4.08%
26 | COc1cccc(NC(=O)CN(C)C(=O)/C=C/c2cn(-c3ccccc3)nc2-c2cccs2)c1 | -4.72%
27 | CC[n+]1cc(C)ccc1/C=C/c1ccc(N(C)C)cc1 | 64.4% (active)
28 | Cc1ccc(N(Cc2ccccc2O)C(=O)c2ccccc2F)cc1 | 3.92%
29 | CC(=O)c1ccc(N2CCN(C(=O)c3ccc4nc[nH]c4c3)CC2)cc1 | -2.31%
30 | Cc1ccc(COC(=O)CN2C(=O)NC3(CCCC3)C2=O)cc1 | 2.64%
31 | COCCCNC(NC(=O)c1ccc(OC)cc1)C(Cl)(Cl)Cl (stereo not given) | -2.86%
32 | COc1ccccc1CN1CCN(C(c2ccccc2)c2ccccc2)CC1 | -1.76%
33 | Cc1cccc(CCNS(=O)(=O)c2ccc(S(=O)(=O)NC3CCCC3)cc2)c1 | -4.37%
34 | COc1ccc(NC(=O)C(NC(C)=O)C(=O)NCc2ccccc2Cl)cc1 (stereo not given) | -1.84%
35 | O=C1C2C3C=CC(C4CC34)C2C(=O)N1c1nccs1 (stereo not given) | 0.014%
36 | N#Cc1ccsc1NC(=O)CN1CCCCC1 | -2.27%
37 | CCCC(=O)Nc1cccc(NC(=S)NC(=O)C(C)Oc2ccc(Cl)cc2Cl)c1 (stereo not given) | 1.55%
38 | CSc1ccc(/C=C2\NC(=O)NC2=O)cc1 | -4.33%
39 | CNc1ccc([N+](=O)[O-])cc1C(=O)O | 43.2% (active)
40 | CCCc1nnc(SCC(=O)N2C(C)CCCC2C)n1CC (stereo not given) | 0.831%
41 | CCN(Cc1cc2cc(C)ccc2[nH]c1=O)S(=O)(=O)c1ccccc1 | -2.49%
42 | CCN(CC)c1ccc([N+](=O)[O-])cc1C(=O)O | 3.17%
43 | Cc1nn2c(c1-c1ccccc1)N=C(c1ccco1)CC2c1ccccc1 (stereo not given) | 0.496%
44 | C/C(=N\NC(=O)c1cc(-c2ccc(O)cc2)nc2ccccc12)c1cccnc1 | -0.382%
45 | COc1ccc(Cc2nnc(N/N=C/c3ccccc3O)[nH]c2=O)cc1OC | -1.76%
46 | COc1ccc(S(=O)(=O)NCCCCOc2ccc(Cl)cc2)cc1 | -0.023%

Row | SMILES | inhibition
47 | Cc1ccc(NC(=O)CN(C)C(=O)COC(=O)C(C)(C)Oc2ccc(Cl)cc2)cc1 | 1.01%
48 | CCc1ccc(NC2Nc3cc(C)nn3S2)cc1 (stereo not given) | -0.183%
49 | CC(C)CCOc1ccc(C(=O)C[N+]2(C)CCOCC2)cc1 | 83.1% (active)
50 | CCN1C(=NCc2ccc(OC)cc2)N[C@@H](CCc2ccccc2)[C@H](C(=O)NCc2ccc(OC)cc2)[C@H]1C | 49.6% (active)
51 | O=C(COc1ccccc1)Nc1ccc(C(=O)N2CCCC2)cc1 | 0.542%
52 | COC(=O)C1=C(C)N(C)C(=S)NC1c1ccccc1 (stereo not given) | -2.13%
53 | S=C(Nc1cccnc1)Nc1ccccn1 | 63.4% (active)
54 | CCOc1ccc(Nc2nc(Cc3nnc(SCC(=O)NC4CCCC4)n3C)cs2)cc1 | -3.45%
55 | CC(=O)Nc1ccc(NC(=O)C2CCCN(S(=O)(=O)c3ccc(Cl)cc3)C2)cc1 (stereo not given) | 94.5% (active)
56 | CCC(=O)N(CCc1ccccc1)Cc1cc2cc(C)ccc2[nH]c1=O | -6.3%
57 | O=C(Nc1ccccc1)c1cc2ccccc2[nH]1 | 2.51%
58 | COc1ccc(Br)cc1CN(C)C(=O)C1CC(=O)N(C2CCCC2)C1 (stereo not given) | 43.5% (active)
59 | CCOc1ccc(CNC(=O)C2CC(=O)N(C3CCCC3)C2)cc1OC (stereo not given) | -5.29%
60 | O=S(=O)(Nc1ccccc1N1CCOCC1)c1ccc(Cl)s1 | 2.47%
61 | CC(=O)Nc1ccc(S(=O)(=O)Oc2ccc(/C=N/N=C3/NC(=O)C(CC(=O)O)S3)cc2)cc1 (stereo not given) | -1.33%
62 | CC(CC(=O)C1C(C)C=CCC1(C)C)NNC(N)=O (stereo not given) | 0.901%
63 | COc1ccc(CCNC(=O)c2cc3sccc3n2C)cc1OC | 5.91%
64 | Cc1cc2c(cc1C)[n+](C)cn2CC(O)COCC1CC=CCC1 (stereo not given) | 46.1% (active)
65 | COc1ccc(CCNC(=O)COC(=O)c2cnc(Cl)c(Cl)c2)cc1 | 4.13%
66 | CC1=NN(C(=O)CCc2ccccc2O)C(O)(C(F)(F)F)C1 (stereo not given) | 54.8% (active)
67 | N#Cc1ncc(C(F)(F)F)cc1Oc1cccnc1 | 60.4% (active)
68 | COc1cc(C(=O)NCC2(c3ccccc3)CCCC2)ccc1OC(C)C | 5.08%
69 | CCCCNC(=O)N1CCCC(N(C)CCc2ccc(OC)c(OC)c2)C1 (stereo not given) | -3.11%

Row | SMILES | inhibition
70 | O=C(NC(CC(=O)N1CCN(c2ccccc2)CC1)c1ccccc1)c1ccccc1Cl (stereo not given) | -2.76%
71 | COCCCn1c(Cc2csc(Nc3cccc(Cl)c3)n2)nnc1SCC(=O)OC1CCCCC1 | 50.4% (active)
72 | C=CC1=C(C(=O)O)N2C(=O)[C@@H](NC(=O)/C(=N\OCC(=O)O)c3csc(N)n3)[C@H]2SC1 | 13.4%
73 | CC(=O)NCc1ccc(-c2csc(NC(=O)CCCc3nc4ccccc4c(=O)[nH]3)n2)cc1 | 4.49%
74 | COCCCn1c(SCC(=O)Nc2ccccc2)nnc1-c1ccncc1 | 0.275%
75 | COc1ccc2[nH]c(=O)c(CNc3ccc(C)c(C)c3)cc2c1 | 0.515%
76 | COc1ccccc1CNC(=O)COC(=O)c1sc(C)nc1C | -1.57%
77 | CCS(=O)(=O)C1=NSC2=NC(=O)/C(=C\c3ccc(OS(=O)(=O)c4ccccc4)cc3)C(=N)N21 | -0.304%
78 | CSc1nnc(SCc2nc3sc(C(=O)O)c(C)c3c(=O)[nH]2)s1 | 65.8% (active)
79 | O=C(NCCCNCc1ccccc1)c1ccc(/C=N/O)nc1 | 0.078%
80 | CN1C(C(=O)NCC2CC2)CC2Cn3c(nc4ccccc43)C21 (stereo not given) | -2.77%
81 | CC1=NN(C(=O)CCCc2ccccc2)C(O)(C(F)(F)F)C1 (stereo not given) | -5.39%
82 | O=C(Nc1ccccc1N1CCOCC1)c1ccc(OCc2cscn2)cc1 | 3.65%
83 | CC[C@]1(C(=O)OC)[C@H]2C(=O)N(C)C(=O)[C@H]2[C@H]2CN(C)C(=NCc3ccccc3)N21 | 2.1%
84 | CCC(=O)Nc1ccc(Nc2nc(Cl)nc(Nc3ccc(NC(=O)CC)cc3)n2)cc1 | -1.91%
85 | O=C(c1n[nH]c2c1CCC2)N1CCCC(Nc2cccc(F)c2)C1 (stereo not given) | -3.42%
86 | COc1ccc(C(=O)NC2(C(F)(F)F)NC(=O)N(CCCc3ccccc3)C2=O)c(OC)c1OC (stereo not given) | 1.49%
87 | c1ccc(C(c2ccccc2)N2CCN(Cc3nnnn3C3CCCCC3)CC2)cc1 | -5.77%
88 | COc1ccccc1CNC(=O)C1CCN(S(C)(=O)=O)CC1 | 3.64%
89 | CN1CCN(c2ccc(S(=O)(=O)N3CCOCC3)cc2NC(=O)CCc2ccccc2)CC1 | 3.6%
90 | CC(=O)N/C(=N/c1nc(C)cc(C)n1)Nc1ccc(F)cc1F | -1.6%
